Sampled rows, rich in hits. Any-hit rate of the full collection: about 3.2%.
GoLoco inh red = qHTS Assay for Inhibitors of RGS12 GoLoco Motif Activity (Red Fluorophore). AID 880, 2007. hit rate 0.44% among 230,000. Gai1:RGS12 GoLoco peptide FP, rhodamine, 10 min. Potency, µM (titrated, usually from 61.6 µM), for the others: top-dose activity, negative = inhibition, hits mostly inhibitors. Guanine nucleotide-binding protein G(i) subunit alpha-1 (Homo sapiens), P63096; active = well fitted inhibition curve with a large enough effect, not every such curve was filed as active; inactive = no such curve, though single readings can be large or run the other way; note: nearly all actives have a fitted effect of over 30% in size
Tau fluor counter = Counterscreen qHTS for Inhibitors of Tau Fibril Formation, Fluorescence Polarization; Potency, µM (series often up to 57.7 µM), for the others: top-dose activity change, negative = decrease; tau K18 P301L Alexa594 fluorescence, heparin fibrillization; AID 1463, 2008; hit rate 0.93% among 280,000; note: nearly all actives have a fitted effect of over 55% in size
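Human K18 P301L tau (15 uM unlabeled plus 0.24 uM Alexa 594-labeled, final) in 100 mM sodium acetate pH 7 was mixed with compound and 20 uM heparin and incubated 6 hr at 37 C.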
TR SRC2 fluor cs = Total Fluorescence Counterscreen for Inhibitors of the Interaction of Thyroid Hormone Receptor and Steroid Receptor Coregulator 2 | TRb/SRC2 Texas Red total fluorescence interference | Potency, µM (highest dose often 106 µM), inactives show at the top dose fluorescence change, negative = quenching | hit rate 0.29% among 280,000; active = well fitted curve in either direction with a large enough effect; inconclusive = small, poorly fitted or top-dose-only effect
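Human TRb ligand-binding domain at 0.6 uM with 20 nM Texas Red SRC2 peptide in Tris buffer containing 1 uM T3 and 5% DMSO, incubated with compound 5 h at ambient temperature. Total fluorescence (555/632 nm) calculated as parallel + 2 × perpendicular.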
Tau FP inhib = qHTS for Inhibitors of Tau Fibril Formation, Fluorescence Polarization. K18 P301L tau heparin fibrillization, Alexa594 FP, 6 h. Potency, µM (highest dose often 57.7 µM), inactives show at the highest dose activity, negative = inhibition, actives largely listed as inhibitors. hit rate 0.39% among 280,000; note: nearly all actives have a fitted effect of over 55% in size
Target sequence (P10636 561-689 P618L limits assumed): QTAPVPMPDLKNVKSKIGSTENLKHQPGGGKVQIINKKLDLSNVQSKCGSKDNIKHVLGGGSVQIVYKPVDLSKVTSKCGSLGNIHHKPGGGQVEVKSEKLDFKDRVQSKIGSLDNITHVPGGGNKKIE
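Quantitative HTS format: compounds meet 15 uM recombinant K18 P301L tau and Alexa 594-tau tracer in 100 mM sodium acetate pH 7; 20 uM heparin triggers fibrillization at 37 C over 6 hr; FP gives the signal.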
Tau ThT inhib = qHTS for Inhibitors of Tau Fibril Formation, Thioflavin T Binding | Microtubule-associated protein tau (Homo sapiens), P10636 | recombinant tau K18 P301L (four-repeat tau fragment), heparin-induced fibrillization, ThT fluorescence | Potency, µM (titrated, usually from 57.4 µM), for the others: top-dose activity, negative = inhibition, usual class: inhibitors | hit rate 2.1% among 270,000; note: nearly all actives have a fitted effect of over 55% in size
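Heparin-induced fibrillization of the P301L-mutant K18 repeat-domain fragment of human tau was followed by ThT binding in quantitative high-throughput format.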
TRb-SRC2 inh = qHTS for Inhibitors of the Interaction of Thyroid Hormone Receptor and Steroid Receptor Coregulator 2 | hit rate 0.065% among 280,000 | TRbeta-SRC2 peptide binding, fluorescence polarization; receptor liganded with 1 µM T3 | AID 1469, 2008 | Potency, µM (highest dose often 106 µM), for inactives: at the top dose activity change, negative = inhibition, usual class: inhibitors;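 note: plate controls were bound peptide for no effect and peptide without receptor for full effect; nearly all actives have a fitted effect of over 50% in size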
Target sequence (P10828 whole entry, looked up): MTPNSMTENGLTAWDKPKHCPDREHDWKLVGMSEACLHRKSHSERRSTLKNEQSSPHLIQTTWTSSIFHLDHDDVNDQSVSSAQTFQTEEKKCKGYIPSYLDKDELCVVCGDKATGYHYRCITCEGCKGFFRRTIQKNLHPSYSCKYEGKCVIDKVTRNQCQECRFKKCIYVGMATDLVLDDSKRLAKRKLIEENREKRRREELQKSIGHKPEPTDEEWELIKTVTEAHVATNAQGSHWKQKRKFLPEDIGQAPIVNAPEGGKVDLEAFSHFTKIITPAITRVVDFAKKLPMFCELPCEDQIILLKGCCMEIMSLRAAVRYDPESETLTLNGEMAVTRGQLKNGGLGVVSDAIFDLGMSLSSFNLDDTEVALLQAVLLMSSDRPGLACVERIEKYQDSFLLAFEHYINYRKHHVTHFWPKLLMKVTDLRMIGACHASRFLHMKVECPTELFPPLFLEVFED
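Human TRb LBD (0.6 uM) plus Texas Red-labeled SRC2 peptide (20 nM), 1uM T3, 5% DMSO, 5 hr at ambient temperature. Decreased polarization (555/632 nm) flags inhibition; data normalized to free and bound peptide controls.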
Starred values were filed as active, the others as inactive; ? = inconclusive; / = not tested or not shown; ! = not confirmed by another sample; [ ] = remark or other dose. Unless noted, calls come from the whole dose curve; as a rule, active = well fitted curve in the direction sought with a large enough effect; inconclusive = small, poorly fitted or top-dose-only effect, or another doubt; inactive = no such curve, though single readings can be large; an effect the other way counts as inactive or inconclusive. Unless noted, % is set by controls: 0 for no effect and ±100 for the full control effect; potency is the fitted concentration of half-maximal effect.

SMILES | GoLoco inh red | Tau fluor counter | TR SRC2 fluor cs | Tau FP inhib | Tau ThT inhib | TRb-SRC2 inh
COc1cc(Br)cc(C=Nc2cccc(C(F)(F)F)c2)c1O | 6% | -4% | -2% | -1% | 14µM* | 2%
CCOc1ccc(C(=O)c2ccc(OC)c(O)c2O)cc1 | 5% | ? | -1% | ? | 16µM* | 2%
O=C(Nc1ccc(Cl)c(Cl)c1)Nc1ccccc1O | 14% | 13µM*[quencher] | -2% | -5% | ? | -2%
O=C(Nc1ccc(OC(F)F)c(Cl)c1)Nc1ccc2c(c1)OCO2 | 6% | 5µM*[quencher] | -3% | 13% | ? | -8%
Cc1nc(NCc2ccccc2)c2nc(-c3ccccc3)n(CC3CCN(C)CC3)c2n1 | 5% | -3% | -4% | -3% | -2% | 2%
O=C(CNC(=O)c1ccc([N+](=O)[O-])cc1)c1ccccc1 | 4% | -3% | 0% | 1% | -15% | 4%
CCc1nc2ccc(C(=O)NCc3ccccc3C)cc2nc1CC | / | -19% | 2% | -3% | -13% | -2%
CCSc1nnc(NC(=O)CSc2nc3c(cc2C#N)CCCC3)s1 | 1% | ? | 0% | 3% | 2.8µM* | 1%
COc1ccc(-c2cnnc(N/N=C/c3ccc(C)o3)n2)cc1 | 24% | -30% | -3% | 9% | 2.8µM* | 0%
C[Si](Cl)(Cl)c1ccccc1 | / | / | 0%[201 µM] | / | / | -1%[201 µM]
NS(=O)(=O)c1ccc(NC2=CC(c3ccc([N+](=O)[O-])cc3)N(c3ccc(S(N)(=O)=O)cc3)C2=O)cc1 (configuration not stated) | 4% | 13µM*[quencher] | -7% | -14% | ? | -1%
CCN1C/C(=C/c2ccc(N3CCOCC3)cc2)C(=O)/C(=C/c2ccc(N3CCOCC3)cc2)C1 | / | -10% | 0% | -7% | 0.63µM* | 6%
Cc1cccc(NC(=O)CSc2nnc(-c3ccco3)c(-c3ccco3)n2)c1 | -4% | ? | -2%[53 µM] | ? | 14µM* | 2%[53 µM]
Cc1sc(NC(=O)c2oc3ccccc3c2C)c(C#N)c1C | 18% | -7% | 2% | 1% | -12% | 1%
CC1CCC2C(=O)OC(COc3ccc(C(C)(C)C)cc3)CN2C1c1ccc(Br)cc1 (configuration not stated) | / | -15%[11.6 µM] | -1%[11.2 µM] | 3%[11.6 µM] | -10%[11.5 µM] | 0%[11.2 µM]
O=C(Nc1nc(-c2cc3ccccc3oc2=O)cs1)c1ccco1 | 23% | -12% | -3% | -14% | 1% | -3%
Nc1c(S(=O)(=O)c2ccccc2)c2nc3ccccc3nc2n1/N=C/c1ccco1 | 84% | ? | -24% | -8% | 28µM* | ?
Cn1c(=O)c2c(nc(SCC(=O)Nc3ccc(OC(F)(F)F)cc3)n2Cc2cccc(C(F)(F)F)c2)n(C)c1=O | / | -32% | -77%[53 µM] | ? | -14% | -25%[53 µM]
CCCCn1c(N)c(-c2nc3ccccc3s2)c2c([N+](=O)[O-])nn(CC)c(=O)c21 | 5% | ? | -2% | 15% | ? | 1%
Cc1ccc(NC(=O)CN2C(=O)N/C(=C/c3ccc(C)o3)C2=O)cc1 | 3% | -13% | 2% | ? | ? | -12%
O=[N+]([O-])c1cccc(N/N=C/c2cccc3ccccc23)c1 | -3% | 8.9µM*[quencher] | -36% | -2% | ? | -1%
CCOc1ccc(NS(=O)(=O)c2ccc3[nH]cc(C(=O)NCc4ccccc4)c(=O)c3c2)cc1 | / | ? | -2% | 3.5µM* | -3% | 8%
CC(=O)N1CCC(=NNc2nc3ccccc3[nH]2)CC1 | -6% | -26% | -2% | -6% | ? | 1%
COc1ccc(-c2cc([C@H](O)C3CCCCN3)c3ccccc3n2)cc1 (some centres not stated) | 7%[14.2 µM] | / | / | / | / | /
C=C(C)C(=O)OCCOCC | / | / | ? | / | / | -9%
SMILES | GoLoco inh red | Tau fluor counter | TR SRC2 fluor cs | Tau FP inhib | Tau ThT inhib | TRb-SRC2 inh
O=C(Cc1ccccc1)Nc1sc2c(c1C(=O)Nc1ccccc1)CCCCC2 | / | -9% | ? | -11% | -3% | -8%
Nc1ccc(N2CCN(c3ncc(C(F)(F)F)cc3Cl)CC2)c(C(F)(F)F)c1 | / | 10µM*[quencher] | 3% | ? | 20µM* | 5%
CN(C)c1ccc(/C=C/C(=O)c2cc(Cl)ccc2O)cc1 | 163% | ? | 19% | 11% | 4µM* | 20%
O=C(N/N=C/c1ccc([N+](=O)[O-])cc1)c1ccc(COc2ccccc2-c2ccccc2)cc1 | 4% | 13µM*[quencher] | -2% | 3% | ? | -8%
CC[C@H]1C(c2cccc(Cl)c2)=NN(c2ccccc2)[C@@H]1CO | 64%[88.7 µM] | 14µM*[quencher] | 6% | 11%[81.3 µM] | ? | 10%
COc1cc(OC)c(N(C)S(=O)(=O)c2cccc(C(=O)OCC(=O)c3c[nH]c4ccccc34)c2)cc1Cl | 4% | ? | 3% | 13µM* | 10% | -4%
Oc1cccc2ccc[n+](CC(O)Cn3c4ccccc4c4ccccc43)c12 (configuration not stated) | 19% | ? | 0.89µM*[quencher] | 14% | ? | -12%
N#C/C(=C(/O)c1ccc(-c2cccc([N+](=O)[O-])c2)o1)c1nc2ccccc2s1 | 18% | ? | -9% | 10% | 6.3µM* | 4%
COc1ccccc1N1CCN(C(=O)c2ccc3nc(-c4ccco4)c(-c4ccco4)nc3c2)CC1 | 6% | -15% | -3% | 9% | ? | 5%
Nc1ccc2ncccc2c1N | -1% | ? | -3% | ? | 25µM* | 5%
N[C@H]1CCN(O)C1=O | -1% | -8% | 0% | 3% | -16% | 1%
COc1cc(/C=C2\SC(=S)N(Nc3ccccc3)C2=O)ccc1O | 331% | 28µM*[quencher] | 1% | 11% | 11µM* | 1%
CCc1ccc2oc(-c3ccc(OC)cc3)cc(=Nc3c(C)n(C)n(-c4ccccc4)c3=O)c2c1 | -3% | -30% | -1% | 9% | 11µM* | 5%
Cc1[nH]c2ccccc2c1N=Nc1cc(C(=O)O)cc(C(=O)O)c1 | 20% | -8% | -3% | 0% | ? | -12%
N#CCCN/N=C(/Cc1nc2ccccc2[nH]1)c1cccc(Cl)c1 | 138% | ? | 3% | 8% | ? | -4%
O=C(NCCc1nc2ccccc2[nH]1)c1ccc([N+](=O)[O-])cc1 | 3% | -4% | -2% | 3% | ? | -5%

Screens as filed in PubChem.
